The values that follow come from PubChem BioAssay (NCI).

Each structure is given as a SMILES string. Values joined by “and” are separate entries in the source; they are usually repeats but may differ in a detail not shown here. Equal entries are not always repeated. The panel holds about 83,000 compounds, 20% with a hit somewhere; the sample as a whole holds those more often.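 Note: values are percent growth. 100 is the growth of untreated cells, values between 100 and 0 indicate rising inhibition; between -100 and 0 indicates cell death.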 Active and inactive are the calls of the source. The calls were made as follows: active = growth percent below 10; inactive = the rest.

Experiment in all cases: NCI-60 one-dose screen, 48 h (100 = growth as untreated, 0 = no growth, -100 = all killed)
Experiment [1] deals with NCI-H23 lung. The following applies: 10 µM unless noted.
The subject of experiment [2] is NCI-H226 lung. Conditions: 10 µM unless noted.
Experiment [3] deals with HOP-62 NSCLC. The following applies: 10 µM unless noted.
The test system of experiment [4] is NCI-H460 lung. Conditions: 10 µM unless noted.
The subject of experiment [5] is HOP-92 NSCLC. Conditions: 10 µM.
Experiment [6] relates to NCI-H522 lung. The following applies: 10 µM.
In experiment [7] the test system is A549/ATCC NSCLC. The following applies: 10 µM unless noted.
Experiment [8] concerns 786-0 renal. Conditions: 10 µM unless noted.
Experiment [9] deals with COLO 205 colon. The following applies: 10 µM unless noted.
Experiment [10] has as its system NCI-H322M lung. Conditions: 10 µM unless noted.

Regarding `Cn1cnc([N+](=O)[O-])c1Sc1ncn[nH]1`, the growth in [1] is 91.7% (inactive); in experiment [2], 102% (inactive); in experiment [3], 96.9% (inactive); in [4], 115% (inactive); in [5], 101% (inactive); in [6], 82.9% (inactive). Also, the growth is 99.4% (inactive) in [7] and 102% (inactive) in [8].

In the case of `CC(C)NC(=O)N/C=C(\C#N)C(N)=O`, the growth in experiment [1] was 92.7% (inactive); in [2] it was 97.5% (inactive); in experiment [3], 88.2% (inactive); in experiment [4] it was 91.1% (inactive); in [5], 96.6% (inactive); in experiment [6], 87.2% (inactive). Besides, the growth in experiment [7] was 111% (inactive); in experiment [8], 99% (inactive); in experiment [9], 103% (inactive).

On to `O=C(/C=C/c1ccccc1)c1ccccc1`, for which the growth in experiment [1] was 84.6% (inactive); in experiment [2] it was 126% (inactive); in experiment [10], 115% (inactive); in experiment [3] it was 94.9% (inactive); in experiment [4], 93.1% (inactive); in experiment [6], 84.8% (inactive). Moreover, the results for the growth in experiment [7], in [8] and in [9] were 96.3% (inactive), 86.9% (inactive) and 114% (inactive), respectively.

Turning to `COc1ccc(C(=O)CC(c2ccccc2)C(C#N)c2ccccc2)cc1` (stereo not drawn), the growth in experiment [1] is 88.4% (inactive); in experiment [2] it was 81.1% (inactive); in experiment [3], 98.3% (inactive); in experiment [4], 92.8% (inactive); in experiment [5], 67.8% (inactive); in experiment [6], 69.5% (inactive). The growth in experiment [7] is 74.2% (inactive); in [8], 90% (inactive); in experiment [9], 110% (inactive).

In the case of `CC1(C)COC(=S)N1`, the growth is 101% (inactive) in experiment [1]; 94.5% (inactive) in experiment [2]; 99.8% (inactive) in experiment [3]; 113% (inactive) in [4]; 85.2% (inactive) in experiment [6]; 104% (inactive) in [7]. In addition, the growth in [8] is 99.7% (inactive); in experiment [9], 124% (inactive).

`CCCCCCCCCCCCCCCCC(C(=O)O)C(O)(CC(=O)O)C(=O)O` (stereo not drawn): the growth in experiment [1] is 105% (inactive) and -38.2% (active); in experiment [2], 107% (inactive) and -23.4% (active); in experiment [3], 102% (inactive) and -2.31% (active); in [4], 105% (inactive) and 4.08% (active); in [5], 112% (inactive) and -1.67% (active); in experiment [6] it was 90% (inactive) and -32.5% (active). For the same compound, the growth is 106% (inactive) and 12.6% (inactive) in [7]; 99.7% (inactive) and 0.749% (active) in experiment [8]; 114% (inactive) and -53.4% (active) in [9].

Take `Nc1ccc2c(O)cc(S(=O)(=O)O)cc2c1`: the growth was 93.8% (inactive) and 96.2% (inactive) in [1]; 103% (inactive) and 119% (inactive) in experiment [10]; 86.1% (inactive) and 92.4% (inactive) in [3]; 98.4% (inactive) and 102% (inactive) in experiment [4]; 80.9% (inactive) in [5]; 106% (inactive) and 88.1% (inactive) in [6]. The growth is 105% (inactive) and 92.1% (inactive) in experiment [7]; 98.9% (inactive) and 105% (inactive) in experiment [8].

As to `c1ccc2c(c1)OC1OC2Oc2ccccc21`, the growth was 98.3% (inactive) in experiment [1]; 94.3% (inactive) in [2]; 98.8% (inactive) in experiment [3]; 99.4% (inactive) in experiment [4]; 101% (inactive) in experiment [5]; 87% (inactive) in experiment [6]. The growth was 96.9% (inactive) in experiment [7], 100% (inactive) in experiment [8] and 107% (inactive) in [9].

As for `O=C1C=C(Nc2ccccc2)c2ccccc2C1=O`, the growth in [1] is 23% (inactive) and 66.1% (inactive); in experiment [2] it was 66.4% (inactive) and 83.4% (inactive); in experiment [3] it was 19.1% (inactive) and 123% (inactive); in experiment [4], 14.5% (inactive) and 93.2% (inactive); in [5], 89.7% (inactive); in experiment [6], 76.8% (inactive) and 86.6% (inactive). In addition, the growth is 6.95% (active) and 93.7% (inactive) in [7]; 99.8% (inactive) and 99.3% (inactive) in experiment [8]; 108% (inactive) and 91.9% (inactive) in experiment [9].

Regarding `Nc1cc(N)c(N)cc1N`, the growth in experiment [1] was -66% (active); in experiment [2] it was 93.9% (inactive); in [3], 58.3% (inactive); in experiment [4], 96.8% (inactive); in experiment [5], 115% (inactive); in [6], -80.9% (active). Moreover, the growth in experiment [7] is 88.1% (inactive); in experiment [8], 51.7% (inactive); in [9], 95.7% (inactive).

In the case of `OCCN1CCCCCCC1`, the growth in [1] was 105% (inactive); in [2], 93.8% (inactive); in [3], 99.5% (inactive); in experiment [4], 106% (inactive); in [5] it was 68% (inactive); in experiment [7], 99% (inactive). Besides, the results for the growth in experiment [8] and in [9] were 101% (inactive) and 104% (inactive), respectively.

On to `CN1CNC(=O)NC1`, for which the growth in [1] is 106% (inactive) and 99.9% (inactive); in experiment [2], 98.4% (inactive) and 86.1% (inactive); in [3] it was 108% (inactive) and 103% (inactive); in [4], 103% (inactive) and 108% (inactive); in [5], 94.1% (inactive) and 95.6% (inactive); in [6] it was 91.2% (inactive) and 90% (inactive). Further, the growth in experiment [7] is 110% (inactive) and 93.8% (inactive); in experiment [8], 108% (inactive) and 112% (inactive); in [9] it was 110% (inactive) and 121% (inactive).

With `CC(C)NCC(O)c1ccc(O)c(O)c1` (stereo not drawn), the growth is 98.6% (inactive) and 68.3% (inactive) and 98.2% (inactive) in [1]; 92.1% (inactive) and 96.7% (inactive) and 106% (inactive) in [10]; 97.9% (inactive) and 90.6% (inactive) and 86.7% (inactive) in experiment [3]; 108% (inactive) and 101% (inactive) and 105% (inactive) in experiment [4]; 60.1% (inactive) and 59% (inactive) and 68.4% (inactive) in [5]; 82.4% (inactive) and 140% (inactive) in experiment [6]. The growth in experiment [7] was 106% (inactive) and 119% (inactive) and 103% (inactive); in experiment [8], 94.9% (inactive) and 90.6% (inactive) and 99.7% (inactive); in experiment [9], 107% (inactive) and 114% (inactive) and 104% (inactive).
